Measurements reported in PubChem BioAssay (Tox21).
Results filed as inconclusive are left out. Active and inactive are the calls of the source. Unless noted, the call rests on the fitted dose curve; in most records, active means well fitted curve in the direction sought with a large enough effect in the repeat runs; inconclusive means weak or mixed curves; inactive means no such curve, though single readings can be large; an effect the other way counts as inactive or inconclusive.

Columns and labels:
[1] = qHTS assay for small molecule agonists of the p53 signaling pathway (AID 651631; calls by dose curve; further: nearly all actives have a fitted effect of over 15% in size)
Summary of the method: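 p53RE-bla HCT-116 cells; compounds 16 h, 37 °C; LiveBLAzer B/G FRET substrate 2 h RT; fluorescence intensity read-out, qHTS format.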

[2] = qHTS assay for small molecules that induce genotoxicity in human embryonic kidney cells expressing luciferase-tagged ATAD5 (AID 651632); further: nearly all actives have a fitted effect of over 15% in size
Summary of the method: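 Genotoxicity read-out via ATAD5-luciferase: HEK293T cells, 16 hr compound incubation at 37C, Amplite detection.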

[3] = qHTS assay for small molecule agonists of the p53 signaling pathway - cell viability (AID 651633; calls by dose curve;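 further: p53RE-bla HCT reporter cells with a stable beta-lactamase p53 reporter; series mostly up to about 83 µM; nearly all actives have a fitted effect of over 30% in size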)
Summary of the method: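 p53RE-bla cells, seeded at 4,000 per well and rested 5 h at 37 C/5% CO2, received compounds in DMSO for 16 h at 37 C. CellTiter-Glo was then added, and luminescence was read after 30 min at room temperature to gauge cytotoxicity.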

[4] = qHTS assay for small molecules that induce genotoxicity in human embryonic kidney cells expressing luciferase-tagged ATAD5 - cell viability (AID 651634; calls by dose curve; further: nearly all actives have a fitted effect of over 25% in size)
Summary of the method: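 Live-cell protease activity (CellTiter-Fluor, fluorescence) indicates viability. HEK293T cells with luciferase-tagged ATAD5; 15.5 hr compound treatment at 37C.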

[5] = qHTS assay for small molecule disruptors of the mitochondrial membrane potential - cell viability (AID 720634; calls by dose curve;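 further: human HepG2 liver cancer cells; series mostly up to about 83 µM; nearly all actives have a fitted effect of over 20% in size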)
Summary of the method: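 Human hepatoma HepG2 cells were treated for 1 hr with test chemicals, then given m-MPI dye and CellTiter-Glo. Cell viability reflects luminescence proportional to cellular ATP.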

[6] = qHTS assay for small molecule disruptors of the mitochondrial membrane potential (AID 720635)
Summary of the method: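 HepG2 cells (2,000/well) attached overnight at 37C, then took compound for 1 hr at 37C, 5% CO2. Mito-MPS dye was added for 30 min; fluorescence was read at 490/535 nm (monomers) and 540/590 nm (aggregates).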

[7] = qHTS assay to test for compound auto fluorescence at 535 nm (green) in HepG2 cells (AID 720675)
[8] = qHTS assay to test for compound auto fluorescence at 460 nm (blue) in HEK293 cells (AID 720678)
Summary of the method: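 Cells were seeded and left to adhere for 4-5 hr at 37C. Compounds were then pin-transferred. After an overnight incubation at 37C under 5% CO2, intrinsic fluorescence at 405/460 nm was measured and referenced to triamterene.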

[9] = qHTS assay to test for compound auto fluorescence at 590 nm (red) in HEK293 cells (AID 720679)
Summary of the method: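 Each well held 2,000 HEK293 cells in medium containing 10% dialyzed FBS. Following 4-5 hr attachment at 37C, 23 nL test compound or DMSO was added; plates sat overnight, and red fluorescence (540/590nm) was recorded.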

[10] = qHTS assay to test for compound auto fluorescence at 535 nm (green) in HEK293 cells (AID 720680)
[11] = qHTS assay to test for compound auto fluorescence at 460 nm (blue) in HEK293 cell free culture (AID 720681)
Summary of the method: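 Test compounds were pinned into cell-free culture medium (DMEM with 10% FBS) and fluorescence was read directly at Ex/Em 405/460 nm. Signals were expressed as fluorescence equivalents of triamterene, with DMSO vehicle as control.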

[12] = qHTS assay to test for compound auto fluorescence at 535 nm (green) in HEK293 cell free culture (AID 720682)
Summary of the method: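 Cell-free medium (DMEM, 10% FBS) receives compound or DMSO by pintool. Plate read directly at Ex 485/Em 535 nm. Signal converted to fluorescein equivalency.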

[13] = qHTS assay to test for compound auto fluorescence at 590 nm (red) in HEK293 cell free culture (AID 720683)
Summary of the method: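 Tox21 10K library compounds were pinned into cell-free DMEM with 10% FBS and fluorescence was read at excitation 540 nm. Activity is expressed as Rose Bengal sodium equivalency.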

[14] = qHTS assay to test for compound auto fluorescence at 590 nm (red) in HepG2 cell free culture (AID 720684)
Summary of the method: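 Measured in medium alone (MEM containing 10% FBS) following pintool addition of compound; emission at 590 nm with 540 nm excitation, referenced to Rose Bengal sodium.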

[15] = qHTS assay to test for compound auto fluorescence at 460 nm (blue) in HepG2 cell free culture (AID 720685)
Summary of the method: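 Compound (23 nL) or DMSO pinned into cell-free MEM with 10% FBS; blue fluorescence read at 405/460 nm excitation/emission, expressed as auto-fluorescence equivalency to triamterene.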

[16] = qHTS assay to test for compound auto fluorescence at 535 nm (green) in HepG2 cell free culture (AID 720686)
[17] = qHTS assay to test for compound auto fluorescence at 460 nm (blue) in HepG2 cells (AID 720687)
Summary of the method: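 Cells (2,000/well in MEM with 10% FBS) attached overnight at 37 C, then were exposed to compound or DMSO for 1 hr at 37 C, 5% CO2. Fluorescence read at Ex/Em 405/460 nm, expressed as triamterene-equivalent signal.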

[18] = biological target: Glucocorticoid receptor (Homo sapiens) (UniProt P04150); test: qHTS assay to identify small molecule agonists of the glucocorticoid receptor (GR) signaling pathway (AID 720691; active means well fitted activation curve with a large enough effect in the signal ratio in the repeat runs, not every such curve was filed as active; the % refers to the signal ratio)
Summary of the method: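 Beta-lactamase reporter activity, read as fluorescence intensity, was measured in GR-bla HeLa cells exposed to compounds for 18 h at 37 C and then loaded with LiveBLAzer B/G FRET substrate for 2 h at room temperature.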

[19] = biological target: Glucocorticoid receptor (Homo sapiens) (UniProt P04150); test: qHTS assay to identify small molecule antagonists of the glucocorticoid receptor (GR) signaling pathway (AID 720692; active means well fitted inhibition curve with a large enough effect in the signal ratio in the repeat runs, not every such curve was filed as active; the % refers to the signal ratio)
Summary of the method: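 Fluorescence from cleaved LiveBLAzer B/G FRET substrate reports GRE-driven beta-lactamase in HeLa cells; compounds are tested against 5 nM dexamethasone (final) over 18 h at 37 C, substrate incubation 2 h at room temperature.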

[20] = qHTS assay to test for compound auto fluorescence at 590 nm (red) in HepG2 cells (AID 720674)
Summary of the method: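 Intrinsic compound fluorescence in the red window (Ex/Em 540/590 nm) is measured in attached HepG2 cells exposed for 1 hr, DMSO vehicle as baseline, benchmarked to Rose Bengal sodium.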
On the % scale 0 is the no-effect control and ±100 the full control effect.

Glucocorticoid receptor (Homo sapiens), sequence (P04150 whole entry, looked up): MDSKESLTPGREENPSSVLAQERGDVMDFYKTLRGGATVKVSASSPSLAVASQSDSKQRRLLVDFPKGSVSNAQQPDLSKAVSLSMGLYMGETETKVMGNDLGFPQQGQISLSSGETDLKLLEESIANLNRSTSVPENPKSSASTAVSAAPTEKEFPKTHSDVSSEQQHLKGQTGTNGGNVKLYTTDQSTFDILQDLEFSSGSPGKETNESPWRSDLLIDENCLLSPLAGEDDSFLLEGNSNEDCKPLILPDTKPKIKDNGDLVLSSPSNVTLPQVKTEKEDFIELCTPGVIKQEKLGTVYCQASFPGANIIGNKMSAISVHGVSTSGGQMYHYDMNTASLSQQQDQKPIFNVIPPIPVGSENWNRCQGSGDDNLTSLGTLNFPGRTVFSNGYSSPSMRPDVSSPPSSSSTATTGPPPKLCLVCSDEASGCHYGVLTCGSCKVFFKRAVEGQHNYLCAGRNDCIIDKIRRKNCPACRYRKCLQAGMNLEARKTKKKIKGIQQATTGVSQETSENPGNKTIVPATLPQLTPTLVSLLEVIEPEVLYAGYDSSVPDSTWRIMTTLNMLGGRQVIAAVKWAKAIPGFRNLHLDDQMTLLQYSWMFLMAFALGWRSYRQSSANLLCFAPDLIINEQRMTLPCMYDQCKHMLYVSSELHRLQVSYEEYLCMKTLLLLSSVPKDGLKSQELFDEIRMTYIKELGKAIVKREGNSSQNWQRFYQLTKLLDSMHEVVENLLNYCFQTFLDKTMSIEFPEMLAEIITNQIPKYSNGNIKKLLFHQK

Cc1nccn1CC1CCc2c(c3ccccc3n2C)C1=O (centres undefined)
inactive: Potency [1] | Potency [2] | Potency [3] | Potency [4] | Potency [5] | Potency [6] | outcome [7] | Potency [8] | outcome [9] | outcome [10] | Potency [11] | outcome [12] | outcome [13] | outcome [14] | Potency [15] | outcome [16] | Potency [17] | Potency [18] | Potency [19]

CCOC(=O)[C@H](CCc1ccccc1)N[C@@H](C)C(=O)N1CCC[C@H]1C(=O)O
inactive: Potency [1] | Potency [2] | Potency [3] | Potency [4] | Potency [5] | Potency [6] | outcome [20] | outcome [7] | Potency [8] | outcome [9] | outcome [10] | Potency [11] | outcome [13] | outcome [14] | Potency [15] | outcome [16] | Potency [17] | Potency [18] | Potency [19]

COc1cc(O)cc(O)c1
inactive: Potency [1] | Potency [2] | Potency [3] | Potency [4] | Potency [5] | outcome [20] | outcome [7] | Potency [8] | outcome [9] | outcome [10] | Potency [11] | outcome [12] | outcome [13] | outcome [14] | Potency [15] | outcome [16] | Potency [17]

FC(F)(F)C(F)(F)C(F)(F)C(F)(F)C(F)(F)C(F)(F)C(F)(F)C(F)(F)C(F)(F)C(F)(F)F
inactive: activation [1] -5.47% [at 8.3 µM] | activation [2] 3.4% [at 8.08 µM] | activity change, negative = cytotoxicity [3] -19.5% [at 8.08 µM] | activity, negative = cytotoxicity [4] 13.6% [at 8.08 µM] | activity change, negative = cytotoxicity [5] 3.63% [at 8.08 µM] | ratio activity, negative = MMP loss [6] 21.5% [at 8.08 µM] | fluorescence, % of fluorescein control [7] -0.0906% [at 9.17 µM] | fluorescence, % of triamterene [8] -0.0034% [at 9.17 µM] | fluorescence, % of fluorescent control [9] -0.155% [at 9.17 µM] | fluorescence, % of fluorescein [10] 0.0789% [at 9.17 µM] | fluorescence, % of fluorescent control [11] -0.0458% [at 9.17 µM] | activity change [12] 0.0023% [at 9.17 µM] | fluorescence, % of fluorescent control [13] -0.0476% [at 9.17 µM] | fluorescence, % of fluorescent control [15] -0.151% [at 9.17 µM] | fluorescence, % of fluorescein control [16] 0.0369% [at 9.17 µM] | fluorescence, % of fluorescent control [17] 0.105% [at 9.17 µM] | activation [18] -0.303% [at 6.9 µM] | activity change, negative = inhibition [19] -11.7% [at 7.04 µM]

CC(C)(O)C(=O)c1ccc(OCCO)cc1
inactive: Potency [1] | Potency [2] | Potency [3] | Potency [4] | Potency [5] | Potency [6] | outcome [7] | Potency [8] | outcome [9] | outcome [10] | Potency [11] | outcome [12] | outcome [13] | outcome [14] | Potency [15] | outcome [16] | Potency [17] | Potency [18] | Potency [19]

CC(C)=CCC/C(C)=C/C(=O)O
inactive: Potency [1] | Potency [2] | Potency [3] | Potency [4] | Potency [5] | Potency [6] | outcome [20] | outcome [7] | Potency [8] | outcome [9] | outcome [10] | Potency [11] | outcome [13] | outcome [14] | Potency [15] | outcome [16] | Potency [17] | Potency [19]

CCCCCCCCCCCCCCCCCC(=O)OCCCCCCCCCCCCCC(C)C
inactive: Potency [1] | Potency [2] | Potency [3] | Potency [4] | Potency [5] | Potency [6] | outcome [20] | outcome [7] | outcome [9] | outcome [10] | Potency [11] | outcome [12] | outcome [13] | outcome [14] | Potency [15] | outcome [16] | Potency [17] | Potency [18] | Potency [19]
